Assay results published in PubChem BioAssay (NCI).
Compounds without any hit were thinned out: in the full panel of roughly 83,000, 20% have a hit.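 Treatment: one concentration, 48 hours, 96-well format. Scoring: percent growth, with anything below 10 considered active.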 The source made the active and inactive calls.

Test system: UACC-257 melanoma
Experiment: NCI-60 one-dose screen, 48 h (100 = growth as untreated, 0 = no growth, -100 = all killed)
Conditions: 10 µM unless noted

SMILES	growth
CCN(CC)c1nc(SCC(=O)Nc2nc3ccc(C)cc3s2)nc(-c2ccccc2)c1C#N	96.5% (inactive)
Cn1cc(-c2csc(-c3cccc(F)c3)n2)c2cccnc21	-37.6% [100 µM] (active)
CCN1CCN(c2cc(C)nc(NCc3cc(Nc4ccnc5cc(Cl)ccc45)ccc3F)n2)CC1	69.2% (inactive)
CSc1n(Cc2ccc3ccccc3c2)c(C)c[n+]1Cc1ccc2ccccc2c1	-41.5% (active)
NC(=N\N=C/c1cccc([N+](=O)[O-])c1)/C(N)=N\N=C/c1cccc([N+](=O)[O-])c1	85.6% (inactive)
COc1ccc(-c2csc(C3=C(O)CN(C(C)C)C3=N)n2)cc1OC	105% (inactive)
COc1ccc(-c2ccc3c(c2)sc2nc(-c4ccc(F)cc4)cn23)cc1	80.9% (inactive)
Cc1ccc(S(=O)(=O)NCC[C@@H]2C[C@H]2c2cc3ccccc3s2)cc1	108% (inactive)
Cc1cccc(NC(=O)CSc2nc3ccccc3[nH]2)c1	111% (inactive)
C[n+]1cc2cc(C(N)=O)[nH]c3c(=N)c(Cl)c(N)c1c23	45.5% (inactive)
CCN(CC)CCCNc1ccc(Nc2ccc(OC)cc2)cc1	87.4% (inactive)
O=C1C=C[C@]2(C[C@@H](c3cccc(C(F)(F)F)c3)O[C@@H](c3cccc(C(F)(F)F)c3)O2)O1	59.6% (inactive)
Cc1nc2c(c(N3CCCc4ccccc43)n1)CCC2	26.3% (inactive)
Cc1cc(Cl)nc(NCc2cc(Nc3ccnc4cc(Cl)ccc34)ccc2F)n1	64.2% (inactive)
COc1ccc(NC(=O)CSc2nnc(-c3cc(-c4ccc(S(N)(=O)=O)cc4)nc4ccccc34)n2-c2ccccc2)cc1	103% (inactive)
COc1ccc(-c2nc3ccc4[nH]ncc4c3c3c2CCCC3)cc1B(O)O	88.5% (inactive)
CC/C=C\C[C@H](O)C/C=C1/C(=O)C=C[C@@H]1C/C=C\CCCCO	34% (inactive)
O=C(/C=C/c1c(Cl)nc2sccn12)c1nccs1	81% (inactive)
O=c1[nH]ccc2nc(N3CCC(O)CC3)nc(Nc3ccc(N4CCOCC4)cc3)c12	53.2% (inactive)

SMILES	growth
COc1ccc2c(c1)CCCN2c1c2ccccc2nc2ccccc12	71.2% (inactive)
COc1ccc(N=C(c2ccccc2)C2C(=O)c3ccccc3C2=O)cc1	93.8% (inactive)
Cc1c(O)cc(-c2cnc(N/N=C\c3ccc(Cl)cc3)s2)c(O)c1C	91.2% (inactive)
NS(=O)(=O)c1ccc(-n2nc(C(=O)N/N=C\c3ccc(F)cc3)cc2-c2ccc(Cl)cc2)cc1	101% (inactive)
CCN1CCN(c2nc(C)cc(NCc3cc(Nc4ccnc5cc(Cl)ccc45)ccc3F)n2)CC1	-57.7% (active)
COc1ccc2[nH]c(O)c(/C=c3/cc4c(c(-c5ccc(F)c(OC)c5)n3)=Nc3ccccc3-4)c2c1	103% (inactive)
CCCCCS(=O)(=O)Nc1ccc(C(=O)O)cc1	95% (inactive)
CN(C)CC1C(=O)O[C@H]2[C@H]1CC/C(COC(=O)c1cc3ccccc3[nH]1)=C\CC[C@@]1(C)O[C@@H]21 (some centres undefined)	-86% (active)
N#CC1=C(c2ccc(Br)cc2)NC(SCC(=O)c2ccc(Br)cc2)NC1=O (centres undefined)	103% (inactive)
O=c1c2c3c(sc2n2c(-c4cn(-c5ccccc5)nc4-c4ccc(Cl)cc4)nnc2n1Cc1ccccc1)CCCC3	118% (inactive)
COc1cc(/C=C/C(=O)c2cccc(-n3cc(-c4ccccc4)[nH]c3=O)c2)ccc1O	68.8% (inactive)
CCCCCCCCCOc1c(OC)cc(C2CC(=O)Nc3c2c(C)nn3-c2nc3ccccc3[nH]2)cc1OC (centres undefined)	15.5% (inactive)
Cc1ccc2c(c1)Sc1c(ccc3ccccc13)N2	80.4% (inactive)
CC(C)(C)C(CCc1ccc(Cl)cc1)N1CCN(C2CCCCC2)CC1 (centres undefined)	51.4% (inactive)
COc1ccc(C2=NN(C(=O)c3cc(OC)c(OC)c(OC)c3)C(c3ccc(Cl)cc3)C2)cc1OC (centres undefined)	54.5% (inactive)
Cc1cc(NCc2cc(Nc3ccnc4cc(Cl)ccc34)ccc2F)nc(N2CCSCC2)n1	17.6% (inactive)
N#Cc1c(-c2cccc(Cl)c2)cc(-c2cccc(F)c2)[nH]c1=O	102% (inactive)
O=C(CSc1nnc(-c2ccc(NC(=O)c3cccnc3)cc2)o1)N[C@@H](Cc1ccc(O)cc1)C(=O)O	99.7% (inactive)

Test system: M14 melanoma
Experiment: as above
Conditions: 10 µM unless noted

SMILES	growth
CCN(CC)c1nc(SCC(=O)Nc2nc3ccc(C)cc3s2)nc(-c2ccccc2)c1C#N	101% (inactive)
Cn1cc(-c2csc(-c3cccc(F)c3)n2)c2cccnc21	-77.2% [100 µM] (active)
CCN1CCN(c2cc(C)nc(NCc3cc(Nc4ccnc5cc(Cl)ccc45)ccc3F)n2)CC1	-64.3% (active)
CSc1n(Cc2ccc3ccccc3c2)c(C)c[n+]1Cc1ccc2ccccc2c1	-14.3% (active)
NC(=N\N=C/c1cccc([N+](=O)[O-])c1)/C(N)=N\N=C/c1cccc([N+](=O)[O-])c1	92.8% (inactive)
COc1ccc(-c2csc(C3=C(O)CN(C(C)C)C3=N)n2)cc1OC	136% (inactive)
COc1ccc(-c2ccc3c(c2)sc2nc(-c4ccc(F)cc4)cn23)cc1	98% (inactive)
Cc1ccc(S(=O)(=O)NCC[C@@H]2C[C@H]2c2cc3ccccc3s2)cc1	108% (inactive)
Cc1cccc(NC(=O)CSc2nc3ccccc3[nH]2)c1	107% (inactive)
C[n+]1cc2cc(C(N)=O)[nH]c3c(=N)c(Cl)c(N)c1c23	59.9% (inactive)
CCN(CC)CCCNc1ccc(Nc2ccc(OC)cc2)cc1	94.7% (inactive)
O=C1C=C[C@]2(C[C@@H](c3cccc(C(F)(F)F)c3)O[C@@H](c3cccc(C(F)(F)F)c3)O2)O1	44.8% (inactive)
Cc1nc2c(c(N3CCCc4ccccc43)n1)CCC2	-17.6% (active)
Cc1cc(Cl)nc(NCc2cc(Nc3ccnc4cc(Cl)ccc34)ccc2F)n1	60.9% (inactive)
COc1ccc(NC(=O)CSc2nnc(-c3cc(-c4ccc(S(N)(=O)=O)cc4)nc4ccccc34)n2-c2ccccc2)cc1	86.1% (inactive)
COc1ccc(-c2nc3ccc4[nH]ncc4c3c3c2CCCC3)cc1B(O)O	46.5% (inactive)
CC/C=C\C[C@H](O)C/C=C1/C(=O)C=C[C@@H]1C/C=C\CCCCO	16.4% (inactive)
O=C(/C=C/c1c(Cl)nc2sccn12)c1nccs1	93.9% (inactive)
O=c1[nH]ccc2nc(N3CCC(O)CC3)nc(Nc3ccc(N4CCOCC4)cc3)c12	41.4% (inactive)

SMILES	growth
COc1ccc2c(c1)CCCN2c1c2ccccc2nc2ccccc12	3.64% (active)
COc1ccc(N=C(c2ccccc2)C2C(=O)c3ccccc3C2=O)cc1	92% (inactive)
Cc1c(O)cc(-c2cnc(N/N=C\c3ccc(Cl)cc3)s2)c(O)c1C	96.2% (inactive)
NS(=O)(=O)c1ccc(-n2nc(C(=O)N/N=C\c3ccc(F)cc3)cc2-c2ccc(Cl)cc2)cc1	-85.9% (active)
CCN1CCN(c2nc(C)cc(NCc3cc(Nc4ccnc5cc(Cl)ccc45)ccc3F)n2)CC1	-83.7% (active)
COc1ccc2[nH]c(O)c(/C=c3/cc4c(c(-c5ccc(F)c(OC)c5)n3)=Nc3ccccc3-4)c2c1	-8.58% (active)
CCCCCS(=O)(=O)Nc1ccc(C(=O)O)cc1	101% (inactive)
CN(C)CC1C(=O)O[C@H]2[C@H]1CC/C(COC(=O)c1cc3ccccc3[nH]1)=C\CC[C@@]1(C)O[C@@H]21 (some centres undefined)	-62.3% (active)
N#CC1=C(c2ccc(Br)cc2)NC(SCC(=O)c2ccc(Br)cc2)NC1=O (centres undefined)	100% (inactive)
O=c1c2c3c(sc2n2c(-c4cn(-c5ccccc5)nc4-c4ccc(Cl)cc4)nnc2n1Cc1ccccc1)CCCC3	60.3% (inactive)
COc1cc(/C=C/C(=O)c2cccc(-n3cc(-c4ccccc4)[nH]c3=O)c2)ccc1O	84.7% (inactive)
CCCCCCCCCOc1c(OC)cc(C2CC(=O)Nc3c2c(C)nn3-c2nc3ccccc3[nH]2)cc1OC (centres undefined)	-25.5% (active)
Cc1ccc2c(c1)Sc1c(ccc3ccccc13)N2	65.4% (inactive)
CC(C)(C)C(CCc1ccc(Cl)cc1)N1CCN(C2CCCCC2)CC1 (centres undefined)	31.9% (inactive)
COc1ccc(C2=NN(C(=O)c3cc(OC)c(OC)c(OC)c3)C(c3ccc(Cl)cc3)C2)cc1OC (centres undefined)	6.09% (active)
Cc1cc(NCc2cc(Nc3ccnc4cc(Cl)ccc34)ccc2F)nc(N2CCSCC2)n1	-51.6% (active)
N#Cc1c(-c2cccc(Cl)c2)cc(-c2cccc(F)c2)[nH]c1=O	101% (inactive)
O=C(CSc1nnc(-c2ccc(NC(=O)c3cccnc3)cc2)o1)N[C@@H](Cc1ccc(O)cc1)C(=O)O	100% (inactive)
